Among all 410,000 compounds or so, about 18,000 (4.4%) were called active. Inconclusive results (about 7%) are left out. Only a selection was taken, and actives are over-represented in it overall. Values without a mark were called inactive. No stated cut-off is given here; in the data, active means activity change below about -60%; inconclusive means no clear call, values can overlap the other calls; inactive means above about -39%.
On the % scale 0 is the no-effect control and ±100 the full control effect.

A short description of this experiment: qHTS Assay for inhibitors of the human cytomegalovirus (HCMV). The settings on record: HFF cells, HCMV-luciferase reporter, 72 h; at 57.5 µM; hits give low values. The source says: NCGC Assay Overview: Infection with human cytomegalovirus (HCMV) continues to pose significant threats for pregnant women and immunocompromised hosts. HCMV causes serious morbidity and mortality in transplant recipients, and congenital HCMV is the leading infectious cause of mental retardation and deafness in children. In the 1990s, the annual costs associated with the disease burden of congenital CMV were estimated at around $2 billion. A HCMV vaccine is not available yet and HCMV therapies result in intolerable side effects and emergence of drug resistant viruses. […] Towards this goal we have developed and characterized a luciferase HCMV reporter that was initially used in 96 well plates and then optimized to 1536-well plates for utilization in screening of the MLSMR collection, the NGCG diversity collection and the NCGC Pharmaceutical Collection of approved and investigational drugs.
NCGC Assay Protocol Summary:
This is a cell-based assay for HCMV inhibition in HFFs cells. The screening used 2 compound doses and the HCMV-luciferase at MOI of 1 PFU/cell. Cells were treated and infected with HCMV. At 72 h post infection cell lysates were collected and luciferase activity was determined using the Glomax-Multi + Detection System (Promega, Madison, WI). Data were normalized to the controls for basal activity (buffer only) and known HCMV inhibitors Salinmoycin.
1536-well assay protocol for the assay:
(1) Add 3 ul CMV/HFF cell culture. 1000 cells/well in DMEM nirmal media.
(2) Incubate 16 hr at 37C.
(3) Add 23 nl control compound, 10uM of Salinomycin.
(4) Add 23 nl compounds in DMSO solution.
(5) Add 3 ul CMV suspension. Final 1 puf/ul, Virus stock 2000pfu/ul
(6) Incubate 72 hrs at 37C.
(7) Add 4 ul OneGlo Luc Reagent.
(8) Incubate 5 min at room temperature.
(Quantitative high-throughput screening tests each substance at several concentrations.)
In the case of `COc1ccccc1NC(=O)CN(c1ccccc1OC)S(=O)(=O)c1ccccc1`, the activity change, negative = inhibition was -93.1% (active). The figure for `Cc1ccc(CNC(=O)Cn2c(=O)ccc3cc(S(=O)(=O)N4CCCC4)ccc32)cc1` is -10.3%; for `Cc1ccc(C(=O)NC23CC4CC(CC(C4)C2)C3)c(Cl)c1` it is 20.9%; for `COc1ccc(NC(=O)CSc2nc3ncccc3[nH]2)c(OC)c1` it is 9.48%. With `COc1cc(NC(=O)c2cc(C3CC3)nc3c2c(C)nn3-c2ccccc2)cc(OC)c1`, the activity change, negative = inhibition was -30%. `Cc1coc2cc3oc(=O)c(CCC(=O)O)c(C)c3cc12`: the activity change, negative = inhibition is -38.4%. In the case of `CCOc1ccccc1NC(=O)C1CCCN(S(=O)(=O)c2ccccc2)C1` (stereo unspecified), the activity change, negative = inhibition is -62% (active). Regarding `CCOc1cc(-c2nnc(SCC(=O)NC3CCCC3)nc2-c2ccc(OC)c(OCC)c2)ccc1OC`, the activity change, negative = inhibition was 24.6%.

Regarding `Cc1cc(NC(=O)/C=C/C(=O)N(c2ccccc2C)C(C(=O)NC2CCCC2)c2ccc(F)cc2)no1` (stereo unspecified), the activity change, negative = inhibition was -73.5% (active).

For `c1ccc(Cc2nn3c(Cn4cnc5ccccc54)nnc3s2)cc1`, the activity change, negative = inhibition is -65.2% (active). As for `CCc1nnc(NC(=O)C2CCCN2S(=O)(=O)c2ccccc2)s1` (stereo unspecified), the activity change, negative = inhibition was -60.4% (active).

On to `CC(C)(C)c1ccc(C(=O)NCC(c2ccco2)S(=O)(=O)c2ccc(F)cc2)cc1` (stereo unspecified), for which the activity change, negative = inhibition is -16.6%.

In the case of `N#Cc1ccc(CSc2ncccn2)cc1`, the activity change, negative = inhibition is 4.06%. As for `CCN(CC)S(=O)(=O)c1ccc2c(c1)c(=O)c(C(=O)N1CCN(c3cccc(Cl)c3)CC1)cn2C`, the activity change, negative = inhibition is 11.7%. On to `COC(=O)c1cnc(Nc2cc(C)ccc2OC)c2ccccc12`, for which the activity change, negative = inhibition was -31.5%. Then `Cc1ccc(NC(=O)NNC(=O)c2sccc2-n2cccc2)cc1`, with -19%. `Cc1ccc(Nc2c3c(nc4ccccc24)CCC3)cc1`: the activity change, negative = inhibition was -74.2% (active). Take `[O-][n+]1onc2c1CCc1[nH]c(-c3ccccc3)nc1-2`: the activity change, negative = inhibition was -99.3% (active).

As to `CCOC(=O)c1ccc(NC(=O)Cn2cc(S(=O)(=O)Cc3ccccc3F)c3ccccc32)cc1`, the activity change, negative = inhibition is 0%. `O=[N+]([O-])c1ccc(C(S(=O)(=O)Cc2ccccc2)S(=O)(=O)Cc2ccccc2)cc1`: the activity change, negative = inhibition is -20.9%. Then `CC(=O)Nc1cccc(NC(=O)CSc2nccn2Cc2ccc3c(c2)OCO3)c1`, with -12.3%; and `O=C(CSc1ccccc1F)NC1CCS(=O)(=O)C1` (stereo unspecified), with -105% (active); and `CCOc1ccc(C2C3=C(CCCC3=O)N(CC(=O)O)C3=C2C(=O)CCC3)cc1`, with -23.6%. The figure for `Cc1ccccc1OS(=O)(=O)c1cccc([N+](=O)[O-])c1` is -19.5%. As for `COc1ccc(N2C(=O)C(CC(=O)Nc3ccccc3)N(Cc3ccc(OC)c(OC)c3)C2=O)cc1` (stereo unspecified), the activity change, negative = inhibition was 38.3%. For `O=C(COc1cccnc1[N+](=O)[O-])Nc1ccc(Cl)cc1F`, the activity change, negative = inhibition is 9.57%.

`Cc1ccc(OCC(=O)c2cc(C)n(Cc3ccco3)c2C)c([N+](=O)[O-])n1`: the activity change, negative = inhibition was -78.9% (active). Consider `CCOC(=O)c1c(-c2cccc(N)c2)cn2ccccc12`, for which the activity change, negative = inhibition is 17.2%. As to `Cc1ccc(NC(=O)COC(=O)C2CC2)cc1S(=O)(=O)N1CCOCC1`, the activity change, negative = inhibition was -3.87%.

Regarding `S=c1[nH]nc2c3c4c(sc3ncn12)CCCC4`, the activity change, negative = inhibition is -26.7%. With `O=C(Cc1ccc(Cl)cc1)Nc1ccc2nn(-c3ccc(Cl)cc3)nc2c1`, the activity change, negative = inhibition is 21.1%. For the compound `CCCCn1c(N)c(N(CC)C(=O)/C=C/c2ccco2)c(=O)[nH]c1=O`, the activity change, negative = inhibition was 14.2%. The figure for `CSc1ccc(C2c3c(oc4ccccc4c3=O)C(=O)N2CCCN2CCOCC2)cc1` (stereo unspecified) is 7.95%; for `CCc1cccc(NC(=O)Cn2nc(CC)n3c(cc4cc(C)ccc43)c2=O)c1` it is 18.4%; for `CCCNC(=O)C1CCN(c2nc3ccc(C)cc3[nH]2)CC1` it is 0% (active). On to `CCCC(=O)Nc1nnc(CC(=O)OCC)s1`, for which the activity change, negative = inhibition was 69.6%. Consider `CCOC(=O)C1CN(S(=O)(=O)c2ccc(F)cc2)C1`, for which the activity change, negative = inhibition is 41%. Then `O=C(CSc1nnc(N2CCOCC2)n1-c1cccc(F)c1)N1CCN(c2ccccn2)CC1`, with -18.8%; and `Cc1ccc(OCCn2c(CNc3ccccc3C)nc3ccccc32)cc1`, with 38%; and `Cc1cc(S(=O)(=O)NCC(C)C)ccc1OCC(=O)NC1CC1`, with -9.36%. Then `CCOc1ccc(CN2CCN(CCCc3ccccc3)C(CCO)C2)cc1` (stereo unspecified), with 37.5%. Regarding `O=C(c1ccc(Cl)cc1)n1nc(-c2cccnc2)nc1NCc1ccc(F)cc1`, the activity change, negative = inhibition was 4.96%. For `O=C(COc1cc(Cl)c(Cl)cc1Cl)NC(=O)NC1CCCC1`, the activity change, negative = inhibition is 65.3%. As to `COC(=O)c1c(C)[nH]c(C(=O)/C=C/c2ccc(Cl)cc2)c1C`, the activity change, negative = inhibition was -85.4% (active). For the compound `CCC(C)(C)c1ccc(Oc2ccc(NC(=O)COC(=O)C3=COCCO3)cc2)cc1`, the activity change, negative = inhibition is -70.9% (active).

On to `O=C(O)/C(=C/c1cccnc1)NC(=O)c1ccccc1`, for which the activity change, negative = inhibition is 6.75%.

The record behind these values is PubChem BioAssay AID1259415 (National Center for Advancing Translational Sciences (NCATS), 2018).
